An excerpt weighted towards active compounds, which were near 6.7% of everything screened.
C diff HTS: blocks growth of Clostridium difficile. Clostridium difficile clinical isolate growth, OD600, 24 h; stronger effect = lower value. growth activity, negative = inhibition, % at 16 µg/mL (by protocol). actives 0.25% (n = 86,000);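 active = mean growth activity at or below -80% and every replicate also at or below -80%; inconclusive = mean at or below -80% but some replicate above -80%; inactive = mean growth activity above -80%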;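 note: 0% = DMSO wells and -100% = levofloxacin 16 µg/mL wells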
T cruzi growth-1: inhibitors of T. cruzi proliferation; T. cruzi beta-gal in NIH3T3, GalScreen luminescence, 90 h; inhibition, % at 8.34 µM; actives 5.9% (n = 77,000);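 active = mean inhibition above about 93%, with at least 55% of replicates each passing it, limit read from the data, passing the limit was not always enough; inconclusive = only one of those two conditions holds; inactive = neither condition holds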
Pf Dd2 inh: blocks growth of Plasmodium falciparum Dd2 parasites | P. falciparum Dd2 growth, SYBR Green, 72 h; stronger effect = lower value | activity change, % at 10 µM | actives 2.3% (n = 94,000) | AID 1159554; in the data active = activity change below about -80%; inconclusive = no clear call, values can overlap the other calls
T cruzi growth-2: blocks T. cruzi growth in NIH3T3 host cells; T. cruzi beta-gal in NIH3T3, GalScreen luminescence, 90 h; inhibition, % at 8.35 µM; actives 72% (n = 5,600); shares compounds with T cruzi growth-1;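 active = mean replicate inhibition above about 95% and at least 55% of replicates individually reaching it, limit read from the data; inconclusive = only one of the two criteria is met; inactive = neither criterion is met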
T cruzi growth-3: blocks T. cruzi growth in NIH3T3 host cells; shares compounds with T cruzi growth-1; T. cruzi beta-gal in NIH3T3, GalScreen luminescence, 90 h; inhibition, % at 2.09 µM; actives 21% (n = 5,600); AID 651740;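 active = mean inhibition above about 95%, with at least 55% of replicates also reaching it, limit read from the data; inconclusive = meets just one of the two conditions; inactive = meets neither condition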;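 note: plate controls were neutral control median for no effect and positive control median for full effect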
NIH3T3 tox: cytotoxicity in mouse NIH/3T3 fibroblasts | NIH/3T3 viability, CellTiter-Glo ATP luminescence, 90 h | AID 651742 | actives 14% (n = 5,600) | cytotoxicity (signal decrease), % at 8.35 µM | shares compounds with T cruzi growth-1;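 active = mean signal decrease across replicates above about 35% based on untreated-well scatter, with enough replicates individually passing, limit read from the data; inconclusive = no rule stated though some were filed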;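 note: 0% = median of neutral control wells and 100% = median of positive control wells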
NIH3T3 tox 2: NIH/3T3 (mouse) viability loss. AID 651744. inhibition, % at 24.9 µM. shares compounds with T cruzi growth-1. NIH/3T3 viability, CellTiter-Glo ATP luminescence, 90 h. actives 56% (n = 5,600);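 active = mean loss of cell viability signal at or above a set limit, and enough replicates individually reaching it; inconclusive = meets only the mean limit or only the replicate share; inactive = meets neither condition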;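 note: 0% = median of neutral control wells and 100% = median of positive control wells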
Starred values were filed as active, the others as inactive; ? = inconclusive; / = no result given.

SMILES	C diff HTS	T cruzi growth-1	Pf Dd2 inh	T cruzi growth-2	T cruzi growth-3	NIH3T3 tox	NIH3T3 tox 2
Cc1noc(C)c1NC(=O)N(C)C[C@@H]1Oc2ccc(NC(=O)C3CCCCC3)cc2CC(=O)N([C@@H](C)CO)C[C@@H]1C	2	-25	14	/	/	/	/
COc1cccc(-c2ccc([C@@H]3[C@H](C#N)N(C(=O)Cc4ccccc4)[C@H]3CO)cc2)c1	9	?	-32	111*	55	7	33*
C[C@@H]1CCCCO[C@@H](CN(C)S(=O)(=O)c2cccs2)[C@H](C)CN([C@@H](C)CO)C(=O)c2cc(NS(=O)(=O)c3ccc(Cl)cc3)ccc2O1	0	96*	-16	98*	66	0	14
C[C@@H]1CN([C@@H](C)CO)C(=O)c2cc(NS(=O)(=O)c3ccc(Cl)cc3)ccc2O[C@@H](C)CCCCO[C@H]1CN(C)CC1CCCCC1	-55	108*	-45	88	29	?	102*
COc1cccc(-c2ccc([C@@H]3[C@@H](CO)N4CCCCN(Cc5cncnc5)C[C@H]34)cc2)c1	-4	43	11	/	/	/	/
COCC#Cc1ccc2c(c1)O[C@H](CN(C)S(=O)(=O)c1ccc(F)cc1)[C@@H](C)CN([C@H](C)CO)S2(=O)=O	1	75	-30	/	/	/	/
COc1ccccc1CNC(=O)C[C@H]1C[C@H]2c3cc(NC(=O)NC4CCCC4)ccc3O[C@H]2[C@@H](CO)O1	0	68	13	/	/	/	/
C[C@H](CO)N1C[C@H](C)[C@H](CN(C)C(=O)c2ccncc2)Oc2cc(/C=C/c3ccccc3)ccc2S1(=O)=O	-2	103*	3	97*	80	19	59*
C[C@@H]1CN([C@@H](C)CO)C(=O)c2cc(C#Cc3cccnc3)cnc2O[C@@H]1CN(C)C(=O)CN(C)C	3	/	3	/	/	/	/
COc1ccc(NC(=O)Nc2ccc3c(c2)CC(=O)N([C@@H](C)CO)C[C@H](C)[C@@H](CN(C)Cc2ccc(C(=O)O)cc2)O3)cc1	-3	-18	0	/	/	/	/
C[C@H]1CN([C@@H](C)CO)S(=O)(=O)c2ccc(-c3cccnc3)cc2O[C@@H]1CN(C)C(=O)C1CCC1	-12	32	-20	/	/	/	/
C[C@@H]1CCCCO[C@H](CN(C)C(=O)c2ccccc2)[C@@H](C)CN([C@H](C)CO)C(=O)c2cc(N(C)C)ccc2O1	1	58	/	/	/	/	/
C[C@H](CO)N1C[C@H](C)[C@H](CN(C)Cc2ccc(Oc3ccccc3)cc2)Oc2ccc(NC(=O)Nc3ccc4c(c3)OCO4)cc2C1=O	18	110*	-3	102*	7	-7	32*
C[C@@H]1CN([C@H](C)CO)C(=O)c2c(c3ccccc3n2C)-c2ccccc2CO[C@@H]1CN(C)C(=O)N[C@H](C)c1ccccc1	-5	24	-30	/	/	/	/
CCCN(C)C[C@H]1Oc2cc(C#Cc3cccc(F)c3)ccc2S(=O)(=O)N([C@@H](C)CO)C[C@H]1C	2	108*	/	102*	46	29	103*
CCCC#Cc1ccc([C@H]2[C@H](C#N)N(C(=O)C3CCC3)[C@H]2CO)cc1	2	87	-32	/	/	/	/
C[C@H](CO)N1C[C@H](C)[C@H](CN(C)C(=O)C2CCC2)Oc2ncc(C#Cc3cccc(F)c3)cc2C1=O	2	-91	-50	/	/	/	/
CC(C)C#Cc1cnc2c(c1)C(=O)N([C@@H](C)CO)C[C@H](C)[C@@H](CN(C)C(=O)Nc1ccc(F)cc1)O2	-3	-13	-44	/	/	/	/
Cc1ccc(S(=O)(=O)Nc2ccc3c(c2)C(=O)N([C@H](C)CO)C[C@@H](C)[C@@H](CN(C)C)O3)cc1	-1	/	16	/	/	/	/
CCC(=O)NC[C@@H]1[C@@H](c2ccc(-c3cccc(F)c3)cc2)[C@@H](CO)N1CC1CC1	-1	/	-36	/	/	/	/
O=C(Nc1cc(F)ccc1F)N1CCCCN2[C@H](CO)[C@@H](c3ccc(-c4cncnc4)cc3)[C@@H]2C1	7	112*	-14	12	5	-13	-6
N#C[C@H]1[C@@H](c2ccc(C3=CCCC3)cc2)[C@@H](CO)N1C(=O)C1CCC1	-3	63	27	/	/	/	/
CS(=O)(=O)Nc1ccc2c(c1)[C@H]1C[C@@H](CC(=O)NCc3ccncc3)O[C@H](CO)[C@H]1O2	-1	-26	8	/	/	/	/
CCCC#Cc1ccc2c(c1)O[C@H](CN(C)C(=O)Nc1ccc(OC)cc1)[C@H](C)CN([C@@H](C)CO)S2(=O)=O	-3	86	-51	/	/	/	/
C[C@@H]1CN([C@@H](C)CO)C(=O)c2ccccc2-c2ccccc2CO[C@@H]1CN(C)C(=O)Nc1ccccc1	/	38	10	/	/	/	/
SMILES	C diff HTS	T cruzi growth-1	Pf Dd2 inh	T cruzi growth-2	T cruzi growth-3	NIH3T3 tox	NIH3T3 tox 2
C[C@H]1CN([C@@H](C)CO)C(=O)c2cccc(NC(=O)Nc3cccc4ccccc34)c2O[C@H]1CN(C)C(=O)Nc1ccc(F)cc1	-10	116*	-28	109*	93	0	?
C[C@@H]1CN([C@H](C)CO)C(=O)c2cccc(NC(=O)C3CCCCC3)c2O[C@@H]1CN(C)C(=O)Nc1ccc(F)cc1	-3	-15	-16	/	/	/	/
COc1ccc(NC(=O)Nc2ccc3c(c2)C(=O)N([C@H](C)CO)C[C@@H](C)[C@@H](CN(C)S(=O)(=O)c2ccc(C)cc2)OCCCC[C@H](C)O3)cc1	/	-80	-75	/	/	/	/
N#Cc1ccc(-c2ccc([C@H]3[C@@H](CO)N4CCCCN(S(=O)(=O)c5ccccc5)C[C@@H]34)cc2)cc1	10	96*	-22	107*	38	-12	11
CCc1cnc(N2[C@H](CO)[C@H](c3ccc(C4=CCCCC4)cc3)[C@@H]2C#N)s1	-8	103*	-7	104*	102*	38*	40*
CO[C@@H]1CN(C)C(=O)c2ccc(NS(=O)(=O)c3cccc(F)c3)cc2OC[C@@H](C)NC[C@@H]1C	1	/	35	/	/	/	/
NCC[C@H]1CC[C@@H](NC(=O)Cc2ccncc2)[C@@H](CO)O1	-2	-9	1	/	/	/	/
O=C(NCCN1CCCCC1)[C@@H]1N[C@@H]2c3ccc(-c4cccnc4)c(=O)n3C[C@@H]2[C@H]1CO	/	-95	/	/	/	/	/
Cc1ccc(S(=O)(=O)Nc2ccc3c(c2)C(=O)N([C@H](C)CO)C[C@@H](C)[C@H](CN(C)S(=O)(=O)c2ccc(C)cc2)OCCCC[C@H](C)O3)cc1	/	91	-64	/	/	/	/
C[C@H]1CN([C@@H](C)CO)C(=O)c2cccc(NC(=O)CCCCCC(=O)Nc3ccccc3N)c2O[C@H]1CN(C)C(=O)NC1CCCCC1	16	/	-61	/	/	/	/
CO[C@@H](CN(C)C(=O)Nc1ccc(F)cc1)[C@@H](C)CN(Cc1ccccc1Cl)[C@@H](C)CO	/	-14	-29	/	/	/	/

Bioassay records (PubChem BioAssay)
